# Values joined by “and” are separate entries in the source; they are usually repeats but may differ in a detail not shown here. Equal values may be shown once. Some compounds were tested as several samples or in several runs, with calls that do not always agree. Active and inactive are the calls of the source. How the source made its calls: active means hit-call score of the fitted dose curve at least 0.9, where 1 is the maximum; inactive means score below 0.9.
# How the values were obtained:
# [1] = read-out: Interferon-gamma inducible Protein 10 (IP10), CXCL10 (gene 3627); test: BSK_hDFCGF_IP10: BioMAP Diversity Plus: hDFCGF Assay for Interferon-gamma inducible Protein 10 (IP10) Biomarker Activity (AID 2283053); conditions: primary human foreskin fibroblasts; actives raise or lower the signal
# Method in brief: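 Human foreskin fibroblast primary cells (hDFCGF system) were dosed with chemical and assayed at 24 h; IP-10 measured by ELISA. Activity fitted bidirectionally relative to DMSO negative control as baseline.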
# [2] = read-out: Urokinase-type plasminogen activator receptor (uPAR), PLAUR (gene 5329); test: BSK_CASM3C_uPAR: BioMAP Diversity Plus: CASM3C Assay for Urokinase-type plasminogen activator receptor (uPAR) Biomarker Activity (AID 2283054); conditions: primary human coronary artery smooth muscle cells; actives raise or lower the signal;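 further: cell-surface uPAR protein level quantified by ELISA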
# [3] = read-out: Vascular cell adhesion molecule 1 (VCAM1), VCAM1 (gene 7412); test: BSK_CASM3C_VCAM1: BioMAP Diversity Plus: CASM3C Assay for Vascular cell adhesion molecule 1 (VCAM1) Biomarker Activity (AID 2283055); conditions: primary human coronary artery smooth muscle cells; actives raise or lower the signal;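 further: VCAM-1 protein level quantified by ELISA on the cells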
# [4] = read-out: Collagen III, COL3A1 (gene 1281); test: BSK_hDFCGF_CollagenIII: BioMAP Diversity Plus: hDFCGF Assay for Collagen III Biomarker Activity (AID 2283056); conditions: primary human foreskin fibroblasts; actives raise or lower the signal
# Method in brief: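 Response relative to DMSO, fitted in both directions, reflects ELISA-measured collagen III in human primary skin fibroblasts 24 h after compound addition.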
# [5] = read-out: Epidermal growth factor receptor (EGFR), EGFR (gene 1956); test: BSK_hDFCGF_EGFR: BioMAP Diversity Plus: hDFCGF Assay for Epidermal growth factor receptor (EGFR) Biomarker Activity (AID 2283057); conditions: primary human foreskin fibroblasts; actives raise or lower the signal
# Method in brief: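 Primary human foreskin fibroblasts were exposed to compound for 24 h, after which cell-surface EGFR was quantified by ELISA. Activity was fitted bidirectionally against the DMSO negative control as baseline.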
# [6] = read-out: Interleukin-8 (IL8), CXCL8 (gene 3576); test: BSK_hDFCGF_IL8: BioMAP Diversity Plus: hDFCGF Assay for Interleukin-8 (IL8) Biomarker Activity (AID 2283058); conditions: primary human foreskin fibroblasts; actives raise or lower the signal
# Method in brief: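 Fibroblast monolayers (human foreskin, hDFCGF) received test chemical for 24 h before ELISA detection of IL-8; either increases or decreases relative to DMSO count as activity.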
# [7] = BSK_hDFCGF_Proliferation: Cell Proliferation Assessment in the BioMAP Diversity Plus: hDFCGF Assay (AID 2283059); conditions: primary human foreskin fibroblasts;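 further: curves fitted for both rise and fall of signal versus DMSO baseline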
# Method in brief: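 Primary human foreskin fibroblasts, sub-confluent; […]; 10% TCA fix, 0.1% SRB stain, A560 total protein. Gain/loss fitted bidirectionally vs DMSO control.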
# [8] = read-out: Macrophage colony-stimulating factor (MCSF), CSF1 (gene 1435); test: BSK_hDFCGF_MCSF: BioMAP Diversity Plus: hDFCGF Assay for Macrophage colony-stimulating factor (MCSF) Biomarker Activity (AID 2283060); conditions: primary human foreskin fibroblasts; actives raise or lower the signal
# Method in brief: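 fibroblasts (human foreskin, primary), 24 h post-dose; M-CSF by ELISA; bidirectional fit, DMSO = baseline.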
# [9] = BSK_hDFCGF_SRB: Viability Assessment in the BioMAP Diversity Plus: hDFCGF Assay (AID 2283061); conditions: primary human foreskin fibroblasts;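 further: cells exposed to compound for 24 h before the read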
# Method in brief: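 SRB-based viability read on primary human skin fibroblasts at 24 h: TCA fixation, 0.1% dye, 560 nm. Gain or loss of signal is fitted against the DMSO negative control.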
# [10] = read-out: TIMP metallopeptidase inhibitor 1 (TIMP1), TIMP1 (gene 7076); test: BSK_hDFCGF_TIMP1: BioMAP Diversity Plus: hDFCGF Assay for TIMP metallopeptidase inhibitor 1 (TIMP1) Biomarker Activity (AID 2283062); conditions: primary human foreskin fibroblasts; actives raise or lower the signal
# Method in brief: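 Bidirectional curve fitting against DMSO baseline yielded this endpoint, based on ELISA detection of TIMP-1 in primary human foreskin fibroblasts exposed to compound for 24 h.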
# [11] = read-out: Monokine induced gamma interferon (MIG), CXCL9 (gene 4283); test: BSK_hDFCGF_MIG: BioMAP Diversity Plus: hDFCGF Assay for Monokine induced gamma interferon (MIG) Biomarker Activity (AID 2283063); conditions: primary human foreskin fibroblasts; actives raise or lower the signal
# Method in brief: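 Endpoint derived by bidirectional fitting relative to DMSO; MIG quantified via ELISA in primary human foreskin fibroblasts harvested 24 h after dosing.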
# [12] = read-out: Matrix Metallopeptidase 1 (MMP1), MMP1 (gene 4312); test: BSK_hDFCGF_MMP1: BioMAP Diversity Plus: hDFCGF Assay for Matrix Metallopeptidase 1 (MMP1) Biomarker Activity (AID 2283064); conditions: primary human foreskin fibroblasts; actives raise or lower the signal
# Method in brief: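 hDFCGF primary fibroblasts (human foreskin); chemical added; 24 h; MMP1 by ELISA; bidirectional fit vs DMSO.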
# [13] = read-out: Vascular cell adhesion molecule 1 (VCAM1), VCAM1 (gene 7412); test: BSK_hDFCGF_VCAM1: BioMAP Diversity Plus: hDFCGF Assay for Vascular cell adhesion molecule 1 (VCAM1) Biomarker Activity (AID 2283065); conditions: primary human foreskin fibroblasts; actives raise or lower the signal;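 on AC50: VCAM-1 protein level quantified by ELISA after 24 h chemical exposure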
# Method in brief: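 Measured after 24 h chemical treatment of primary human skin fibroblasts, VCAM-1 was detected by ELISA and concentration-response analysed in both directions versus DMSO vehicle.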
# [14] = read-out: Plasminogen activator inhibitor-1 (PAI1), SERPINE1 (gene 5054); test: BSK_hDFCGF_PAI1: BioMAP Diversity Plus: hDFCGF Assay for Plasminogen activator inhibitor-1 (PAI1) Biomarker Activity (AID 2283066); conditions: primary human foreskin fibroblasts; actives raise or lower the signal
# Method in brief: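 Human foreskin fibroblasts in the hDFCGF system were dosed with compound for 24 h; PAI-1 was quantified by ELISA. Bidirectional curve fitting used DMSO as negative control and baseline.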
# [15] = read-out: Interferon-gamma inducible Protein 10 (IP10), CXCL10 (gene 3627); test: BSK_KF3CT_IP10: BioMAP Diversity Plus: KF3CT Assay for Interferon-gamma inducible Protein 10 (IP10) Biomarker Activity (AID 2283068); conditions: primary human keratinocytes with fibroblasts; actives raise or lower the signal
# Method in brief: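 In a primary skin co-culture of keratinocytes and fibroblasts, IP-10 is quantified by ELISA at 24 h after dosing. SRB staining of parallel wells monitors overt toxicity. Curves are fitted both directions against DMSO.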
# [16] = BSK_KF3CT_SRB: Viability Assessment in the BioMAP Diversity Plus: KF3CT Assay (AID 2283069); conditions: primary human keratinocytes with fibroblasts;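 further: total protein by sulforhodamine B staining as a cytotoxicity measure; fitted for both signal gain and loss against DMSO baseline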
# Method in brief: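 Keratinocytes co-cultured with foreskin fibroblasts (human primary); chemical added, 24 h; fix 10% TCA, stain 0.1% SRB, A560. Bidirectional fit vs DMSO.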
# [17] = read-out: Interleukin-1 alpha (IL1a), IL1A (gene 3552); test: BSK_KF3CT_IL1a: BioMAP Diversity Plus: KF3CT Assay for Interleukin-1 alpha (IL1a) Biomarker Activity (AID 2283070); conditions: primary human keratinocytes with fibroblasts; actives raise or lower the signal
# Method in brief: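 Chemicals were dosed onto co-cultured human keratinocytes and foreskin fibroblasts, IL-1a was quantified by ELISA at 24 h, and activity was fitted in both directions relative to DMSO controls.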
# [18] = read-out: TIMP metallopeptidase inhibitor 2 (TIMP2), TIMP2 (gene 7077); test: BSK_KF3CT_TIMP2: BioMAP Diversity Plus: KF3CT Assay for TIMP metallopeptidase inhibitor 2 (TIMP2) Biomarker Activity (AID 2283071); conditions: primary human keratinocytes with fibroblasts; actives raise or lower the signal
# Method in brief: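 Human primary keratinocyte/foreskin fibroblast co-culture dosed with chemical and sampled at 24 h. TIMP-2 levels quantified by ELISA; bidirectional fitting against DMSO negative control as baseline.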
# [19] = read-out: Intercellular Adhesion Molecule 1 (ICAM1), ICAM1 (gene 3383); test: BSK_KF3CT_ICAM1: BioMAP Diversity Plus: KF3CT Assay for Intercellular Adhesion Molecule 1 (ICAM1) Biomarker Activity (AID 2283067); conditions: primary human keratinocytes with fibroblasts; actives raise or lower the signal
# Method in brief: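 Bidirectional curve fitting against a DMSO baseline was applied to ICAM-1 ELISA signal from primary human skin co-cultures harvested 24 h after treatment, with SRB staining of parallel wells for overt cytotoxicity.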
# [20] = read-out: Transforming growth factor beta 1 (TGFb1), TGFB1 (gene 7040); test: BSK_KF3CT_TGFb1: BioMAP Diversity Plus: KF3CT Assay for Transforming growth factor beta 1 (TGFb1) Biomarker Activity (AID 2283072); conditions: primary human keratinocytes with fibroblasts; actives raise or lower the signal
# Method in brief: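 Human keratinocyte plus foreskin fibroblast primary co-culture, dosed with chemical for 24 h. TGF-b1 quantified by ELISA. Activity fitted bidirectionally against DMSO negative control as baseline.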
compound,measurement,setting,value
c1ccc2[nH]c(-c3cscn3)nc2c1,outcome,[1],inactive
same,outcome,[2],inactive
same,outcome,[3],inactive
same,outcome,[4],inactive
same,outcome,[5],inactive
same,outcome,[6],inactive
same,outcome,[7],inactive
same,outcome,[8],inactive
same,outcome,[9],inactive
same,outcome,[10],inactive
same,outcome,[11],inactive
same,outcome,[12],inactive
same,outcome,[13],inactive
same,outcome,[14],inactive
same,outcome,[15],inactive
same,outcome,[16],inactive
same,outcome,[17],inactive
same,outcome,[18],inactive
CCCCOC(=O)C(C)Oc1ccc(Oc2ccc(C(F)(F)F)cn2)cc1 (configuration not stated),outcome,[1],inactive
same,outcome,[2],inactive
same,outcome,[3],inactive
same,outcome,[4],inactive
same,outcome,[5],inactive
same,outcome,[6],inactive
same,outcome,[7],inactive
same,outcome,[8],inactive
same,outcome,[9],inactive
same,outcome,[10],inactive
same,outcome,[11],inactive
same,outcome,[12],inactive
same,outcome,[13],inactive
same,outcome,[14],inactive
same,outcome,[19],inactive
same,outcome,[15],inactive
same,outcome,[16],inactive
same,outcome,[17],inactive
same,outcome,[18],inactive
same,outcome,[20],inactive
Oc1ccc(C(c2ccc(O)cc2)C(Cl)(Cl)Cl)cc1,AC50,[1],23.8 µM (active)
same,AC50,[2],11.3 µM (active)
same,outcome,[3],inactive
same,AC50,[4],11.7 µM (active)
same,AC50,[5],13.3 µM (active)
same,AC50,[6],31.3 µM (active)
same,AC50,[7],13.5 µM (active)
same,AC50,[8],21.5 µM (active)
same,AC50,[9],29.3 µM (active)
same,AC50,[10],14.5 µM (active)
same,AC50,[11],26.7 µM (active)
same,AC50,[12],29.7 µM (active)
same,AC50,[13],20 µM (active)
same,AC50,[14],25.4 µM (active)
same,AC50,[19],36.4 µM (active)
same,AC50,[15],33.2 µM (active)
same,AC50,[16],24.1 µM (active)
same,AC50,[17],32.9 µM (active)
same,AC50,[18],20.7 µM (active)
CCN(CC)C(=O)c1cccc(C)c1,outcome,[1],inactive
same,outcome,[2],inactive
same,outcome,[3],inactive
same,outcome,[4],inactive
same,outcome,[5],inactive
same,outcome,[6],inactive
same,outcome,[7],inactive
same,outcome,[8],inactive
same,outcome,[9],inactive
same,outcome,[10],inactive
same,outcome,[11],inactive
same,outcome,[12],inactive
same,outcome,[13],inactive
same,outcome,[14],inactive
same,outcome,[15],inactive
same,outcome,[16],inactive
same,outcome,[17],inactive
same,outcome,[18],inactive
CCCCC(CC)CN1C(=O)C2C3C=CC(C3)C2C1=O (configuration not stated),AC50,[1],3.97 µM (active)
same,outcome,[2],inactive
same,outcome,[3],inactive
same,AC50,[4],30 µM (active)
same,outcome,[5],inactive
same,outcome,[6],inactive
same,AC50,[7],29.6 µM (active)
same,AC50,[8],20 µM (active)
same,outcome,[9],inactive
same,outcome,[10],inactive
same,outcome,[11],inactive
same,AC50,[12],16 µM (active)
same,outcome,[13],inactive
same,outcome,[14],inactive
same,outcome,[19],inactive
same,AC50,[15],20 µM (active)
same,outcome,[16],inactive
same,outcome,[17],inactive
same,outcome,[18],inactive
N#CSCSc1nc2ccccc2s1,AC50,[1],1.49 µM (active) and 227 nM (active)
same,AC50,[2],5.35 µM (active) and 30 µM (active)
same,AC50,[3],6.34 µM (active) and 27.7 µM (active)
same,AC50,[4],1.19 µM (active) and 424 nM (active)
same,AC50,[5],2.01 µM (active)
same,outcome,[5],inactive
same,AC50,[6],2.43 µM (active)
same,outcome,[6],inactive
same,AC50,[7],632 nM (active) and 148 nM (active)
same,AC50,[8],1.56 µM (active) and 1.28 µM (active)
same,AC50,[9],1.08 µM (active) and 155 nM (active)
same,AC50,[10],1.63 µM (active) and 148 nM (active)
same,AC50,[11],1.67 µM (active) and 1.3 µM (active)
same,AC50,[12],1.82 µM (active) and 1.61 µM (active)
same,AC50,[13],1.37 µM (active) and 460 nM (active)
same,AC50,[14],1.72 µM (active) and 627 nM (active)
same,AC50,[19],7.09 µM (active) and 10.6 µM (active)
same,AC50,[15],7.03 µM (active) and 11.6 µM (active)
same,AC50,[16],5.31 µM (active)
same,outcome,[16],inactive
same,AC50,[17],7.76 µM (active) and 11.4 µM (active)
same,AC50,[18],4.19 µM (active) and 10.2 µM (active)
same,AC50,[20],10.2 µM (active) and 11.5 µM (active)

# From PubChem BioAssay (EPA / NIEHS)
